Compounds with a hit are over-represented: about 18% of the library has one in this group of screens.
DT40 TDP1 no CPT = qHTS for Inhibitors of human tyrosyl-DNA phosphodiesterase 1 (TDP1): qHTS in cells in absence of CPT; DT40 Tdp1-/- hTDP1 cells, no CPT, ATP luminescence, 48 h; Potency, µM (series often up to 46.2 µM), usual class: inhibitors; actives 15% (n = 420,000); AID 686978, 2013; note: nearly all actives have a fitted effect of over 55% in size
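No-CPT arm: Tdp1-/-;hTDP1 DT40 cells (400/well) plus compounds, incubated ≥48 hr at 37 °C. Readout CellTiter-Glo luminescence.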
VP16 counter = VP16 counterscreen qHTS for inhibitors of ROR gamma transcriptional activity. Potency, µM (top dose mostly 53.6 µM), actives largely listed as inhibitors. Drosophila S2 Gal4-VP16 UAS-luciferase, luminescence, 20 h. AID 2546, 2010. actives 3.5% (n = 310,000);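 note: Gal4-VP16 expression switched on by copper sulfate through the metallothionein promoter; nearly all actives have a fitted effect of over 50% in size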
RORgamma inh = qHTS for inhibitors of ROR gamma transcriptional activity. actives 5.4% (n = 310,000). Nuclear receptor ROR-gamma (Mus musculus), P51450. Potency, µM (highest dose often 53.6 µM), usual class: inhibitors. Drosophila S2 Gal4-RORgamma UAS-luciferase reporter, 20 h. AID 2551, 2010; note: nearly all actives have a fitted effect of over 60% in size
Target sequence (P51450 whole entry, looked up, the tested form may be a part): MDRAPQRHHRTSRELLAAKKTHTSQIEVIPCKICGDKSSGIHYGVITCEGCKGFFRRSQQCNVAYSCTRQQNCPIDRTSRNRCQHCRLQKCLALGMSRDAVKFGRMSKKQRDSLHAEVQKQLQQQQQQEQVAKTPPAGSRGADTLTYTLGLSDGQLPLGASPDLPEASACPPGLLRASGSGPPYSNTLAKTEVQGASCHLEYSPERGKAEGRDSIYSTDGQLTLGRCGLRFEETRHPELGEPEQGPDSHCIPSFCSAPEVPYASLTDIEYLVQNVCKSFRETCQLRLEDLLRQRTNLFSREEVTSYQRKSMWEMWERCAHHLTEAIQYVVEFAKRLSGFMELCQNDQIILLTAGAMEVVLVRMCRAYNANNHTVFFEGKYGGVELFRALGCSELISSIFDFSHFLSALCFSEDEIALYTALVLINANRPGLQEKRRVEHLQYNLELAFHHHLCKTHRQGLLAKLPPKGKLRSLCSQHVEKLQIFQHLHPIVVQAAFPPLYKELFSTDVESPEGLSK
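A Gal4/UAS one-hybrid system in insect cells: metallothionein-promoter Gal4–ROR gamma fusion plus Photinus luciferase reporter. Copper sulfate 700 uM final, 20 hr ambient incubation, luminescent detection after 10 min with reagent.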
LDHA block = qHTS assay for inhibitors of human lactate dehydrogenase; actives 0.15% (n = 480,000); AID 1347041, 2019; purified LDHA, NADH/diaphorase-resazurin fluorescence; stronger effect = lower value; L-lactate dehydrogenase A chain (Homo sapiens), P00338; activity change, % (values are at about 110 or 230 µM); in the data active = activity change below about -30%; inconclusive = mostly about -25% to -30%
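Remaining NADH was detected by diaphorase (0.133 mg/mL) converting 37 µM resazurin to fluorescent resorufin, read at 0 and 20 minutes. The preceding 5-minute room-temperature reaction used 2 nM LDHA, 0.2 mM sodium pyruvate and 0.06 mM NADH at pH 7.4.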
IL1B secr inh = qHTS for Inhibitors of Inflammasome Signaling: IL-1-beta AlphaLISA Primary Screen; THP-1 LPS/ATP IL-1B secretion, AlphaLISA, 16 h; stronger effect = lower value; activity change, % at 57.5 µM; actives 4.7% (n = 360,000); AID 743279, 2014; in the data active = activity change below about -50%; inconclusive = mostly about -30% to -49%
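THP-1 cells pretreated 1 hr with compounds (up to 57.5 uM final), then stimulated with LPS (250 ng/mL final) plus ATP (1.25 mM final); secreted IL-1B measured by AlphaLISA after 16 hr, decreased signal indicating inhibition.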
TDP1 cell CPT = qHTS for Inhibitors of human tyrosyl-DNA phosphodiesterase 1 (TDP1): qHTS in cells in presence of CPT; chicken DT40 Tdp1-/-;hTDP1 cells + 20 nM CPT, ATP luminescence, 48 h; Potency, µM (series often up to 46.2 µM), hits mostly inhibitors; actives 12% (n = 420,000); AID 686979, 2013; note: nearly all actives have a fitted effect of over 55% in size
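Chicken DT40 Tdp1-/- cells stably complemented with human TDP1 were seeded at 400 cells/well in medium containing 20 nM camptothecin, exposed to pin-transferred compounds, and grown at 37 °C for at least 48 hr. Viability was read as ATP luminescence.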
Numbers stand for hits; – = inactive; ? = inconclusive; · = no result given. Unless noted, calls come from the whole dose curve; as a rule, active = well fitted curve in the direction sought with a large enough effect; inconclusive = small, poorly fitted or top-dose-only effect, or another doubt; inactive = no such curve, though single readings can be large; an effect the other way counts as inactive or inconclusive.

SMILES | DT40 TDP1 no CPT | VP16 counter | RORgamma inh | LDHA block | IL1B secr inh | TDP1 cell CPT
CCc1nc2c(OCCOc3ccc(F)cc3)cccn2c1N(C)C(=O)c1cccs1 | 10.3µM | · | · | – | – | 18.4µM
N#CC1(NC(=O)COc2cccc(C(F)(F)F)c2)CCCCC1 | · | · | · | – | · | ·
O=C(NC1CCCC1)C1CCCN(C(=O)Cc2c[nH]c3ccccc23)C1 (stereo not drawn) | · | · | · | – | · | ·
CCCCCCNC(=O)c1cc(-c2ccccc2)nc2ccccc12 | · | · | · | – | · | ·
NCCOc1ccccc1Cc1ccccc1 | ? | – | – | – | -62 | ?
O=C(NNC(=O)c1ccc2c(c1)CCCC2)c1cccnc1 | · | · | · | – | · | ·
O=C(Nc1cccc(O)c1)c1ccc([N+](=O)[O-])cc1Cl | ? | – | – | – | – | 15µM
Cc1ccccc1NC(=O)CSc1nnc(C)c2ccccc12 | – | – | – | – | -69 | –
O=C(NC(=S)Nc1cccc(NC(=S)NC(=O)c2ccccc2)c1)c1ccccc1 | 10µM | · | · | – | – | 9.2µM
Cc1ccc(O)c(C(=O)N(C)Cc2cccc(F)c2)c1 | · | · | · | – | · | ·
CN(C)c1ccc(NC(=O)c2ccc([N+](=O)[O-])cc2Cl)cc1 | – | – | – | – | – | –
CCCC(C(=O)NCc1cccc(Cl)c1)N1Cc2ccccc2C1=O (stereo not drawn) | 11.6µM | · | · | – | · | ?
COCCOc1nc2c(c(=O)n(C)c(=O)n2C)n1Cc1ccc(C)cc1 | · | · | · | – | · | ·
Cc1ccc(S(=O)(=O)C(CNC(=O)C(=O)NCc2ccc(Cl)cc2)c2ccco2)cc1 (stereo not drawn) | – | · | · | – | · | –
COC(=O)c1cc(NC(=O)CCc2c(C)nc3cc(-c4ccccc4)nn3c2C)cc(C(=O)OC)c1 | – | · | · | – | · | –
Cc1ccc(C)n1-c1cc(S(=O)(=O)N2CCOCC2)ccc1N1CCCC1 | 26µM | – | – | – | – | 21µM
Cc1ccccc1C(=O)Nc1cccc(-c2ccc3nncn3n2)c1 | 20.6µM | – | – | – | – | 23.1µM
Cc1cc(C(=O)C(=O)O)c(C)n1-c1ccc(Cl)cc1 | – | – | – | – | – | –
NC(=O)c1ccc(NC(=O)C2=C(c3ccccc3)SCCO2)cc1 | · | · | · | – | · | ·
CCc1c(C)nc2ncnn2c1NCCc1ccc(OC)cc1 | 3.55µM | 17.8µM | – | – | – | 2.82µM
COc1ccccc1-n1c(=O)c2sccc2n(CC(=O)NC(C)CCc2ccccc2)c1=O (stereo not drawn) | · | · | · | – | · | ·
CCOC(=O)c1cc(-c2ccccc2)n(-c2cccc(C(=O)Nc3ccc(OC)cc3)c2)c1C | ? | · | · | – | · | ?
CCOC(=O)c1coc(CNC(=O)c2coc(C)c2)c1 | · | · | · | – | · | ·
Cc1ccccc1-n1nc2c(c1NC(=O)CCCl)CSC2 | ? | – | – | – | – | ?
FC(F)(F)c1ccc(Cl)c(N/N=C/c2ccccc2Cl)c1 | · | · | · | – | · | ·
SMILES | DT40 TDP1 no CPT | VP16 counter | RORgamma inh | LDHA block | IL1B secr inh | TDP1 cell CPT
Cn1c(Nc2ccccc2)nc2ccccc21 | – | · | · | – | ? | –
O=C(Nc1cc(OC(=O)C(F)(F)F)c2nonc2c1OC(=O)C(F)(F)F)C(F)(F)F | 11.2µM | · | · | – | · | 10µM
O=C(c1cccc(F)c1)N(Cc1ccco1)C1CC1 | · | · | · | – | · | ·
Cn1c2c(c(=O)n(C)c1=O)[C@@]1(C(=O)Nc3ccccc31)C(C#N)=C(N)O2 | ? | ? | 20µM | – | – | ?
O=C(CN1C(=O)C2CCCCN2c2ccc(C(=O)N3CCCC3)cc21)NCc1cccc(Cl)c1 (stereo not drawn) | 5.8µM | · | · | – | · | ?
COCCNc1nc(NCCCN2CCCC2=O)c2sc(-c3ccccc3)cc2n1 | ? | · | · | – | – | ?
CCN(CC)c1ccc(NC2=C(Cl)C(=O)c3ccccc3C2=O)cc1 | 13µM | 11.2µM | ? | – | -107.8 | 10.3µM
CC1CN(c2nc3ccccn3c(=O)c2/C=C(\C#N)C(N)=O)CC(C)O1 (stereo not drawn) | – | – | – | – | -65.2 | –
COc1ccc(-c2cc(-c3cc(OC)ccc3O)[nH]n2)cc1 | ? | ? | ? | – | – | 21µM
COc1ccccc1N1CCN(CC(=O)c2ccc3ccn(C(C)=O)c3c2)CC1 | ? | ? | ? | – | – | 2.9µM
Cc1csc(CNC(=O)c2cc(C)c(C)s2)n1 | · | · | · | – | · | ·
COc1ccc(NC(=O)N2CCN(S(=O)(=O)c3cc4c(cc3Cl)NC(=O)C(C)O4)CC2)cc1 (stereo not drawn) | · | · | · | – | · | ·
Clc1ccc(-c2noc(C34CC5CC(CC(C5)C3)C4)n2)cc1 | · | · | · | – | · | ·
c1ccc(Oc2ncnc3sc(-c4ccccc4)cc23)cc1 | · | · | · | – | · | ·
Cc1ccc(NC(=S)c2ccc3ccccc3n2)c(C)c1 | ? | 7.94µM | 2µM | – | – | ?
Cc1cc(C)c2nc(-c3ccc(C)c(C)c3)cc(C(=O)O)c2c1 | · | · | · | – | · | ·
CN1CCc2nc3sc(C(=O)c4ccc(Cl)cc4)c(N)c3cc2C1 | · | · | · | – | · | ·
CCOC(=O)C1CCCN(C(=S)Nc2ccc(Nc3ccccc3)cc2)C1 (stereo not drawn) | 23.1µM | – | ? | – | -96.4 | ?
CC1(C)OC2OC(C(=O)N/N=C/c3cc(Br)ccc3O)C3OC(C)(C)OC3C2O1 (stereo not drawn) | 15µM | ? | 1.6µM | – | – | 15µM
COC(=O)c1[nH]c2ccccc2c1NC(=O)CCN1CCCCC1 | · | · | · | – | · | ·
Cc1nc2nncn2c(Nc2ccc(F)cc2)c1C | 9.2µM | · | · | – | · | 16.4µM
Cc1ccc(C(=O)N(CC(=O)NC2CCCCC2)c2ccccc2C)s1 | 23µM | – | – | – | – | ?
O=C(CCc1ncc(-c2ccc(F)cc2F)o1)Nc1cccc(C(=O)NC2CC2)c1 | · | · | · | – | · | ·
CCN(CC)c1ccc(NC(=O)COc2ccccc2C#N)cc1S(=O)(=O)Nc1ccccc1OC | 2.3µM | – | – | – | – | 2.6µM
CC(=O)c1cccc(NC(=O)CSc2nc(C3CC3)nc3ccccc23)c1 | 16.4µM | – | – | – | -96.2 | ?
C=C(C)Cn1c(N2CCN(c3cccc(Cl)c3)CC2)nc2c1c(=O)[nH]c(=O)n2C | · | · | · | – | · | ·
Cc1cc(C)cc(NC(=S)NC2CC3CCCC(C2)N3C2CC2)c1 (stereo not drawn) | ? | ? | ? | – | – | ?
CC(C)(C)c1cc(C(=O)/C=C/c2ccc(C(=O)O)cc2)cc(C(C)(C)C)c1 | · | ? | 7.08µM | · | · | ·

Screening data (PubChem BioAssay)
